{"source": "PubChem BioAssay AID1053197", "about": "(The Scripps Research Institute Molecular Screening Center, 2014)", "note": "In all, about 370,000 compounds went through this assay and about 2,600 (0.7%) were called active. This is one part of a sample in which actives are shown more often than they occur. Unmarked numbers belong to inactive results.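 How the source made its calls: active means inhibition above a cutoff: mean of compounds within the control limits plus 3 SD of those (cut at about 17% in these data); inactive means the rest.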", "data": [{"target": "Sialate O-acetylesterase (Homo sapiens) (UniProt Q9HAT2)", "sequence (Q9HAT2 whole entry, looked up)": "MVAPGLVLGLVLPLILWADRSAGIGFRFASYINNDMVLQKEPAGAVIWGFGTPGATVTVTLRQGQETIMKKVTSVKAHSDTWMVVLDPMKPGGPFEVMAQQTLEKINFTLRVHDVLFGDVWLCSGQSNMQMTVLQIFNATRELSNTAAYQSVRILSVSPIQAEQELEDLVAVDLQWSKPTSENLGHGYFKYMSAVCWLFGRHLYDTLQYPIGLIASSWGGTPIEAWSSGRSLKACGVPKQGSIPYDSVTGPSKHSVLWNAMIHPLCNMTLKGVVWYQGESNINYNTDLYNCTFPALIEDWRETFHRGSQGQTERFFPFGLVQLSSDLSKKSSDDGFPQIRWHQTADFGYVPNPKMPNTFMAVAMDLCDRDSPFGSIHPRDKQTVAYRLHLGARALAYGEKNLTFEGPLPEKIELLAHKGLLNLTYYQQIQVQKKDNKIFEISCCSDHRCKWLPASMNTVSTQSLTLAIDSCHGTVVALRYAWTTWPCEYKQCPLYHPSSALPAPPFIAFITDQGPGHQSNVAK", "assay": "blockers of sialate O-acetylesterase activity-probe labeling – biochemical, fluorescence polarization, FP-Rh probe, 1536-well HTS, primary screen (AID 1053197);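 further: 0% = plate median of compound wells and 100% = probe without SIAE protein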", "conditions": "SIAE FP-Rh probe binding, at 9.66 µM, stronger effect = higher value", "values": [{"smiles": "COc1cccc(Cn2cc(COC(=O)Nc3ccc(F)cc3)nn2)c1", "inhibition": "-7.19%"}, {"smiles": "C/C(=N\\NC(N)=S)c1cccnc1", "inhibition": "1.42%"}, {"smiles": "COC(=O)[C@H](C(C)C)N(CCCc1cn(Cc2ccccc2)nn1)S(=O)(=O)c1ccc(F)cc1Br", "inhibition": "-3.32%"}, {"smiles": "Cc1cc(C)nc(NC(=S)N2CCN(c3ccc(C(F)(F)F)cn3)CC2)c1", "inhibition": "-2.17%"}, {"smiles": "CCOc1ccc2nc(NC(=O)CSc3nc4c(c(=O)n(C)c(=O)n4C)n3CC)sc2c1", "inhibition": "-3.15%"}, {"smiles": "CC(=O)Nc1ccc(NC(=O)C(NS(=O)(=O)c2ccc3c(c2)OCCO3)C(C)C)cc1", "note": "(centres undefined)", "inhibition": "-4.61%"}, {"smiles": "COc1cc(/C=N\\Nc2nc(-c3cccs3)c(NC(C)=O)s2)ccc1O", "inhibition": "18.3% (active)"}, {"smiles": "CCOC(=O)C1=C(c2ccccc2)O/C(=C(/C(=O)OC)C(F)(F)F)S1", "inhibition": "36% (active)"}, {"smiles": "COC(=O)c1cccc(Cn2ccc3ccc(-c4ccc5ccn(C(=O)C6CCCCC6)c5c4)cc32)c1", "inhibition": "-4.45%"}, {"smiles": "CC(C)C(C#CC1CC1)N(Cc1ccc2c(c1)OCO2)C(N)=NC(=O)/C=C/c1cccc(C(F)(F)F)c1", "note": "(centres undefined)", "inhibition": "-3.05%"}, {"smiles": "O=C(Nn1c(SCc2ccc([N+](=O)[O-])cc2)nc2ccccc2c1=O)c1ccc(F)cc1", "inhibition": "-45.6%"}, {"smiles": "O=C(COC(=O)c1c(Cl)cccc1Cl)Nc1cccc(S(=O)(=O)NC2=NCCCCC2)c1", "inhibition": "-8.81%"}, {"smiles": "COc1ccc(-c2csc(Nc3ccc(O)cc3)n2)cc1", "inhibition": "26.2% (active)"}, {"smiles": "C[C@@H]1O[C@@H](OC[C@H]2O[C@@H](Oc3c(-c4ccc(O)cc4)oc4cc(O)cc(O)c4c3=O)[C@H](O)[C@@H](O)[C@@H]2O)[C@H](O)[C@H](O)[C@H]1O", "inhibition": "19.5% (active)"}, {"smiles": "FC(F)(F)c1cccc(NC(=S)OC2CCC23CCC(c2ccccc2)CC3)c1", "note": "(centres undefined)", "inhibition": "-8.64%"}, {"smiles": "CC1CN(/C=C/C(=O)C(F)(F)F)CC(C)O1", "note": "(centres undefined)", "inhibition": "2.43%"}, {"smiles": "O=C(NC(=O)c1ccccc1N1CCCCC1)Nc1ccc(Br)cc1", "inhibition": "2.43%"}, {"smiles": "CCOC(=O)c1nnn(-c2nonc2OC)c1-c1ccccc1", "inhibition": "1.88%"}, {"smiles": "COc1cc(/C=C(\\C#N)C(=O)Nc2ccc3ccccc3c2)c([N+](=O)[O-])cc1OC", "inhibition": "-1.47%"}, {"smiles": "CCCCNC(=O)C[C@H]1C[C@@]2(C(=O)OC)C(=C[C@H](COCc3ccccc3)O[C@@H]2C)N(Cc2ccc(Cl)cc2Cl)C1=O", "inhibition": "11.1%"}, {"smiles": "NNC(=O)c1oc2nc(-c3ccccc3)cc(-c3ccco3)c2c1N", "inhibition": "19.6% (active)"}, {"smiles": "CCC(=O)Nc1ccc(C(=O)CSc2nnc(CNc3ccc(Cl)cc3)o2)cc1OC", "inhibition": "-0.55%"}, {"smiles": "COC(=O)[C@]12C[C@H](CC(=O)NCC34CC5CC(CC(C5)C3)C4)C(=O)N(Cc3ccc(Cl)cc3Cl)C1=C[C@H](COCc1ccccc1)O[C@@H]2C", "inhibition": "-3.29%"}, {"smiles": "O=S(=O)(c1ccccc1)N1CCC(c2nc3ccccc3o2)CC1", "inhibition": "6.75%"}, {"smiles": "CN(CCO)c1cccc2c1S(=O)(=O)N(Cc1cn(Cc3ccc(C(F)(F)F)cc3)nn1)Cc1ccccc1O2", "inhibition": "-1.94%"}, {"smiles": "Oc1ccc(/C=C/c2c(F)cccc2F)c2cccnc12", "inhibition": "9.1%"}, {"smiles": "C/C(=N\\NC(=O)CNc1cccc2ccccc12)c1ccc(Br)s1", "inhibition": "-5.3%"}, {"smiles": "O=C(NC(=S)Nc1ccc(NC(=O)c2cccs2)cc1)c1ccc([N+](=O)[O-])cc1", "inhibition": "26.9% (active)"}, {"smiles": "COc1cccc(C(=O)Nc2cc3c(cc2Br)OCCCO3)c1", "inhibition": "5.12%"}, {"smiles": "COC(=O)C(C)Sc1ccc2nnc(-c3cccc(F)c3)n2n1", "note": "(centres undefined)", "inhibition": "24.6% (active)"}, {"smiles": "COC(=O)c1cccc(Cn2ccc3ccc(-c4ccc5ccn(C(=O)c6ccccc6C)c5c4)cc32)c1", "inhibition": "12.8%"}, {"smiles": "COc1ccc2c(c1)CN1CN(CCc3ccccc3)S(=O)(=O)CC21", "note": "(centres undefined)", "inhibition": "-7.42%"}, {"smiles": "CN(C)c1ccc(N/C=C/C(=O)C(F)(F)F)cc1", "inhibition": "17.9% (active)"}, {"smiles": "COc1ccc(-c2cc(C(=O)NC(Cc3c[nH]c4ccccc34)C(=O)O)c(C)o2)cc1OC", "note": "(centres undefined)", "inhibition": "17.2% (active)"}, {"smiles": "COCCN(C(=O)c1ccco1)c1nnc(-c2ccc(OC)cc2)s1", "inhibition": "-0.46%"}, {"smiles": "COc1ccc(C#CCNCc2ccc(OC)cc2OC)cc1", "inhibition": "3.3%"}, {"smiles": "CC(NS(=O)(=O)c1ccc(Cl)cc1)C(=O)Nc1ccc2c(c1)OCCO2", "note": "(centres undefined)", "inhibition": "17.1% (active)"}, {"smiles": "CC(=O)Nc1ccc(OC[C@@H](O)CN2CCC(C(O)(c3ccccc3)c3ccccc3)CC2)cc1", "inhibition": "-6.43%"}, {"smiles": "COc1ccc(N)c(C)c1", "inhibition": "15.1%"}, {"smiles": "COc1cc(/C=C/C(=O)n2cnc3ccccc32)cc(OC)c1OC", "inhibition": "-3.74%"}, {"smiles": "O=C(Nc1cccc(Cl)c1N1CCOCC1)c1cccnc1", "inhibition": "-7.61%"}, {"smiles": "Cc1ccc(CN2CCCCC(NC(=O)C3CCCCC3)C2=O)cc1", "note": "(centres undefined)", "inhibition": "-2.58%"}, {"smiles": "O=C(OC12CCCN(C1)/C(=C/c1cccnc1)C2)C1CCCC1", "note": "(centres undefined)", "inhibition": "9.64%"}, {"smiles": "CC(=O)NS(=O)(=O)c1ccc(N/C(N)=N/c2nc(C)cc(C)n2)cc1", "inhibition": "-5.5%"}, {"smiles": "COc1ccc2[nH]c(=S)cc(C)c2c1", "inhibition": "23.9% (active)"}, {"smiles": "Nc1ccc2nc3c(=O)[nH]c(=S)[nH]c3nc2c1", "inhibition": "31.8% (active)"}, {"smiles": "O=S(=O)(c1ccc(Br)cc1)N1CCC(c2nc3ccccc3[nH]2)CC1", "inhibition": "-5.23%"}, {"smiles": "COc1cc(C(=O)Nn2c(CC(C)C)nc3ccccc3c2=O)cc(OC)c1OC", "inhibition": "-1.34%"}, {"smiles": "Cc1ccc(NC(=S)NCCN2CCOCC2)cc1", "inhibition": "57.3% (active)"}, {"smiles": "Cc1ccccc1NC(=O)Cn1nnc(-c2ccccc2F)n1", "inhibition": "-1.96%"}, {"smiles": "Cc1ccc(N=C2NC(=O)/C(=C/C=C/c3ccco3)S2)cc1C", "inhibition": "27.6% (active)"}, {"smiles": "CN(Cc1ccc(CNC[C@H]2O[C@@H](n3cnc4c(N)ncnc43)[C@H](O)[C@@H]2O)o1)S(C)(=O)=O", "inhibition": "-0.06%"}, {"smiles": "Cc1c(C(C)c2ccccc2O)[nH]c2ccccc12", "note": "(centres undefined)", "inhibition": "3.42%"}, {"smiles": "COc1ccc(NS(=O)(=O)c2ccc(N3CCOCC3)c(NC(=O)c3ccccc3Br)c2)cc1", "inhibition": "-4.27%"}, {"smiles": "Cc1ccc(C(=O)C2CCN(CC(=O)NCCC(C)C)CC2)cc1", "inhibition": "4.25%"}, {"smiles": "CCN(/N=C/c1ccccc1)c1cc(=O)n(C)c(=O)[nH]1", "inhibition": "10.2%"}, {"smiles": "CCn1c(=O)n2n(c1=O)[C@@]1(C=C3CCCC[C@H]32)N=C(NC(=O)c2ccccc2)N(Cc2ccccc2)[C@H]1Cc1ccccc1", "inhibition": "7.65%"}, {"smiles": "COc1ccc(Cn2ccc3ccc(-c4ccc5ccn(Cc6ccccc6C)c5c4)cc32)cc1", "inhibition": "1.75%"}, {"smiles": "C=C1C(C(C)C)N(C)C2=NC(c3ccccc3)CC(=O)N12", "note": "(centres undefined)", "inhibition": "6.93%"}, {"smiles": "CC[C@@H](CCC(=O)N(c1ccccc1)c1ccccc1)C1CC1", "inhibition": "-1.88%"}, {"smiles": "CCC(=O)Nc1ccc2c(c1)C(=O)N(C)[C@@H]1CC[C@@H](CC(=O)NCCc3ccccc3)O[C@H]1CO2", "inhibition": "1.28%"}, {"smiles": "CCOC(=O)[C@]12CCCCC/C=C\\1N(Cc1ccc(OC)cc1)C(=O)[C@H]2CC(=O)NCCCN1CCCC1=O", "inhibition": "4.21%"}, {"smiles": "CCOC(=O)[C@]12CCCCC/C=C\\1N(Cc1ccc(OC)cc1)C(=O)[C@H]2CC(=O)N1CCOCC1", "inhibition": "-1.12%"}, {"smiles": "CC(C)=CCCC1(C)C=Cc2c(ccc3c2[nH]c2cc(O)c(C)cc23)O1", "note": "(centres undefined)", "inhibition": "20.8% (active)"}, {"smiles": "CCC1C(=O)NCCN1C(=O)c1ccc2nc(Cc3ccc(OC)cc3)oc2c1", "note": "(centres undefined)", "inhibition": "-0.21%"}, {"smiles": "CCCCNC(=O)C1CCCN(S(=O)(=O)c2ccc(S(=O)(=O)NCC(C)C)cc2)C1", "note": "(centres undefined)", "inhibition": "-1.45%"}, {"smiles": "Cc1ccc(OC(=O)c2c(C)nn(-c3ccccc3)c2C)cc1", "inhibition": "5.09%"}, {"smiles": "C=CCN1C(=O)[C@@H](CC(=O)N2CCN(C(=O)OCC)CC2)[C@]2(C(=O)OCC)CCCCC/C=C/12", "inhibition": "2.29%"}, {"smiles": "COc1ccccc1OCC(=O)OCn1c(SC)nnc(C)c1=O", "inhibition": "-6.49%"}, {"smiles": "O=C(CSc1nc2ccccc2s1)NN=Cc1ccc(O)cc1O", "inhibition": "7.21%"}, {"smiles": "CCCCC(=O)N[C@@H]1CC[C@@]23CCCN2C(=O)CCC[C@H]3[C@H]1C", "inhibition": "-5.34%"}, {"smiles": "O=C(c1cccnc1)N1CCN(S(=O)(=O)c2cccs2)CC1", "inhibition": "4.01%"}, {"smiles": "CCOC(=O)C1=C(C)N=C2c3ccccc3C(=O)C2C1c1ccc(Br)cc1", "note": "(centres undefined)", "inhibition": "18% (active)"}, {"smiles": "CCn1c(=S)[nH]c2cc(S(=O)(=O)N3CCOCC3)ccc21", "inhibition": "-1%"}, {"smiles": "CN(C)c1ccc(NC(=O)NC2CCCCN(Cc3ccc(Cl)cc3)C2=O)cc1", "note": "(centres undefined)", "inhibition": "11.1%"}, {"smiles": "Cc1ccc(C2=CCN(C)C(=O)N2c2ccc(Cl)cc2)cc1", "inhibition": "-0.37%"}, {"smiles": "CCOc1ccc(NC(=O)CSc2nc3ccccc3c(=O)n2Cc2cccs2)cc1", "inhibition": "0.33%"}, {"smiles": "O=C(OC12CCCN(C1)/C(=C/c1ccccc1)C2)c1ccco1", "note": "(centres undefined)", "inhibition": "0.28%"}, {"smiles": "CCCCOCCCNC(=O)C[C@H]1C[C@@]2(C(=O)OC)C(=C[C@H](C(C)(C)C)O[C@@H]2C)N(CCc2ccc(OC)c(OC)c2)C1=O", "inhibition": "-1.28%"}, {"smiles": "Cc1ccc(-c2nnc(SCC(=O)Nc3ccc(Oc4ccccc4)cc3)n2Cc2ccco2)cc1", "inhibition": "-0.26%"}, {"smiles": "COc1ccc(CN2C/C(=C/c3ccccc3)N3C(=O)C[C@@H](c4ccccc4)N=C23)c(OC)c1", "inhibition": "3.22%"}, {"smiles": "Cc1ccc(/C=N/NC(=O)Cn2ccc(C(F)(F)F)n2)o1", "inhibition": "2.98%"}, {"smiles": "CC1CCCCC1NC(=O)/C(C#N)=C/C=C/c1ccccc1[N+](=O)[O-]", "note": "(centres undefined)", "inhibition": "17.2% (active)"}, {"smiles": "Cc1ccc2c(c1)C1CN(C)CCC1N2C(=S)Nc1ccc(Cl)cc1Cl", "note": "(centres undefined)", "inhibition": "-1.14%"}]}]}
